Results on 107 compounds are retold here after ChEMBL document CHEMBL4513216, “Probing the Open Global Health Chemical Diversity Library for Multistage-Active Starting Points for Next-Generation Antimalarials” (ACS Infect Dis, 2020).

In all, about 69,000 compounds went through this assay and about 8,600 (12%) showed an effect of 50% or more. This excerpt belongs to a sample that is enriched for strong results.

The test system of the assay is Plasmodium berghei. The assay is described as follows: Screen against P. berghei liver stage (PbLuc), transformed with Luciferase, at 10uM. Type of assay: functional, HepG2. The note with it: tested at 10 uM.
For the compound `CS(=O)(=O)N1CCC2(CC1)CC(NCc1ccccn1)c1ccccc12` (configuration not stated), the INHIBITION was 45.7%.
As for `COCCNc1ccc(CC2CCCN(c3ncccn3)C2)nn1` (configuration not stated), the INHIBITION is 28.05%.
Take `Cn1nnc2c1CCN(Cc1ccco1)C2COCc1ccccc1` (configuration not stated): the INHIBITION amounted to -48.4%.
In the case of `N#Cc1cccnc1NCCNC(=O)N1CCSCC1`, the INHIBITION is on record as 14.6%.
Take `CCC(C)(CC(=O)OC)NCc1noc(C)n1` (configuration not stated): the INHIBITION is on record as -31.9%.
In the case of `CC(=O)N1CCN(Cc2cccs2)CC2(CC(=O)N(C)C2)C1` (configuration not stated) it was -2.35%.
Consider `CC(NC(=O)CCC(=O)c1cccs1)c1nnc2n1CCC2` (configuration not stated), for which the INHIBITION is recorded as -31.5%.
In the case of `Cc1cc(CN2CCN(C(=O)NC(C)Cn3cccn3)CC2)no1` (configuration not stated) it was -17.78%; in that of `COc1ccc(C(C)NC(=O)N2CCNC(=O)CC2)cc1F` (configuration not stated), 74.8%; in that of `Cc1nc(C2CCN(Cc3ncc[nH]3)CC2)no1`, 20.8%.
As for `CS(=O)(=O)N1CCC2(CC1)COC(COc1ccccn1)C2` (configuration not stated), the INHIBITION stood at -27.9%.
As for `CC(=O)N1CCN(c2ccnc(C)n2)CC(COc2ccccc2)C1` (configuration not stated), the INHIBITION is 1.11%.
As to `O=C1NC2(CCN(C(=O)c3ccnnc3)CC2)CC1c1ccccc1` (configuration not stated), the INHIBITION is recorded as -16.9%.
With `O=C(CC1CC1)N1CC[C@@H]2[C@H](CC1)N(Cc1cccnc1)CCS2(=O)=O` the figure was -35%.
In the case of `Cc1cc(C)n(CC2CCN(CC(O)CN3CCOCC3)CC2)n1` (configuration not stated) it was -5.22%.
With `COCc1noc(-c2ccc(N3CCC[C@H]3CO)nc2)n1`, the INHIBITION is recorded as 75.7%.
With `Cc1cncc(C2CCN(Cc3cnc(C)nc3)CC2)n1` the figure was 36.44%; with `CCOc1ccccc1Oc1ccc(CN)cn1`, 60.3%; with `c1coc(CN2CCCn3c(nnc3Cn3cccn3)C2)c1`, 4.68%.
With `CC(=O)N1CCOCC2(CCN(Cc3ccc(C)s3)CC2)C1` the figure was 20.2%; with `CC(C)c1nc(C2CCCN2C(=O)c2ccc(C#N)cn2)no1` (configuration not stated), 22.9%.
Regarding `CC(NC(=O)Nc1cccnc1N1CCCC1)c1ccncc1` (configuration not stated), the INHIBITION was determined as 7.12%.
For the compound `Cc1cccc2c1NC1(CCCC1)NC2=O`, the INHIBITION was determined as 45.2%.
In the case of `Cc1nccn1CCC1CCCCN1Cc1ccc2c(c1)OCCO2` (configuration not stated), the INHIBITION was 51.3%.
In the case of `CN(Cc1n[nH]c2c1CCC2)C(=O)c1cc(-c2cccn2C)n[nH]1` it was -7.53%; in that of `c1cnc(N2CCOCC3(CCCN(CC4CC4)C3)C2)cn1` (configuration not stated), 26.8%.
For `O=C(NC1CC1)N1CC[C@H]2[C@H]1CCN2c1nncs1`, the INHIBITION is reported as -19.8%.
With `O=C(Nc1ccc(F)cc1-c1nc(C2CC2)no1)N1CC[C@@H](O)C1` the figure was 42.1%; with `O=C(Nc1cccc(C(F)(F)F)c1)N1CCN(CCn2ccnc2)CC1`, 60.2%; with `CC(C)(C)CC(=O)NCC(=O)Nc1ccn(Cc2cccnc2)n1`, 21.6%.
With `N#Cc1cnn(-c2ccc(C(=O)Nc3ccccn3)cc2)c1N`, the INHIBITION worked out at 28.7%.
On to `CCc1ccc(C(C)NC(=O)CCc2nc(-c3nnc[nH]3)no2)cc1` (configuration not stated), for which the INHIBITION was 38.8%.
Consider `NCc1cnn(-c2ccccc2C(=O)NCCCn2ccnc2)c1`, for which the INHIBITION turned out to be 54.6%.
Take `CN(C)c1ncccc1CNc1snc(Cl)c1C#N`: the INHIBITION is 49.1%.
With `CCC(=O)Nc1nnc(CCOc2ccccc2OC)s1` the figure was -23.8%.
With `COc1ccc(CNC2CCc3ncnn3C2)cc1OCCCC#N` (configuration not stated) the figure was 28.7%; with `Cc1nc(C(=O)N(C)C)nn1-c1ccccc1C(C)C`, 30.8%; with `CC(C)N(C)Cc1cnc2n1CCN(Cc1ccc(F)cc1)C2`, 17.4%.
Regarding `O=C(NCCCO)c1cc(-c2ccc3c(c2)CCO3)n[nH]1`, the INHIBITION came out at -49.2%.
As for `Cn1cc(CN2C[C@@H]3CN(C(=O)c4cccn4C)CCO[C@@H]3C2)cn1`, the INHIBITION is on record as 24.9%.
Turning to `COc1ccc(F)c(CN2CCCC(O)(CNC3CCCCC3)C2=O)c1` (configuration not stated), the INHIBITION is on record as 4.48%.
On to `O=C(c1cccnc1)N1CCC2(CC1)CCN(c1ccsc1)C2=O`, for which the INHIBITION stood at 16.6%.
With `Cc1cc(CN2CCc3nc(-c4ccncc4)nc(O)c3CC2)c(C)s1` the figure was 83.3%.
In the case of `O=C(NCC1(O)CCOCC1)c1ccn(-c2ccccc2F)n1` it was -14.9%; in that of `Cc1ccc(-c2noc(C3CCN3C(=O)c3cc[nH]n3)n2)s1` (configuration not stated), 85%.
For `CN(CCOc1cccc(F)c1)Cc1nc2c(cnn2C)c(=O)[nH]1`, the INHIBITION amounted to 55.2%.
For the compound `CN(CC(=O)Nc1nncs1)CC1CCCN1c1cccnn1` (configuration not stated), the INHIBITION was 3.77%.
As for `C[C@]1(O)CN(Cc2ccc(C(=O)O)cc2)CC[C@@H]1Oc1cccc(F)c1`, the INHIBITION is reported as 15.9%.
With `CNCc1ccc(OCc2ccc3c(c2)OCCO3)cc1`, the INHIBITION is -0.621%.
For the compound `CC(C)N1CCN(C(=O)c2csc3nc(-c4ccc(Cl)cc4)cn23)CC1`, the INHIBITION is 37.9%.
As to `Cc1ccc(C(=O)N2CCC3(CCN3c3ncccn3)C2)cn1` (configuration not stated), the INHIBITION was 78.9%.
In the case of `Cc1ccc(-c2noc(C(C)NS(C)(=O)=O)n2)cc1` (configuration not stated) it was 1.8%.
With `O=C1Nc2ccccc2CC12CCN(CCO)C2` (configuration not stated), the INHIBITION is -36.2%.
With `NC(=O)CN1CC[C@@]2(O)CCCC[C@H]2[C@@H]1c1ccc2c(c1)OCO2` the figure was 17.6%; with `CCc1noc(C(C)N2CCC(N3CCCCC3)CC2)n1` (configuration not stated), 44.1%; with `C/C=C(\C)CN1C[C@H](NC(=O)CCOC)[C@@H](c2ccc(C)o2)C1`, 63.5%.
Take `Cc1ocnc1C(=O)N(C)[C@@H]1CCC[C@@H](N2CCCC2)[C@@H]1O`: the INHIBITION is recorded as 39.3%.
Take `CCC1CN(C(=O)c2ccc(=O)[nH]n2)CCC(=O)N1Cc1ccccc1` (configuration not stated): the INHIBITION is recorded as 25%.
For the compound `Cn1cccc1C(=O)N1CCO[C@@H]2CN(Cc3ccco3)C[C@@H]2C1`, the INHIBITION is given as 15.8%.
With `COC(=O)c1ccc(C(=O)NCC2(O)CCOCC2)cc1` the figure was 36.3%.
With `Cc1nccn1CC1CCCN(Cc2ccc(-c3cccnc3)cc2)C1` (configuration not stated), the INHIBITION was 66.7%.
`Cc1nn(C2CCS(=O)(=O)C2)c(O)c1Cc1ccc(Br)cc1` (configuration not stated): the INHIBITION was 43.4%.
Regarding `COc1ccc(C(=O)N2CCCS2(=O)=O)cc1OC`, the INHIBITION was 5.03%.
For the compound `COCC(=O)NCc1cc(=O)n2c(n1)CN(CC1CCOC1)CCC2` (configuration not stated), the INHIBITION amounted to 37.5%.
In the case of `COCc1nc(C(=O)N2CCCC(n3cccn3)C2)cs1` (configuration not stated), the INHIBITION is reported as 17.8%.
Take `O=C(Nc1ccncc1)NC1CCN(c2ccccc2OC(F)F)C1` (configuration not stated): the INHIBITION is 79%.
Turning to `Cc1nc(O)ccc1C(=O)NCc1ncoc1C`, the INHIBITION is -17.3%.
For `Cc1cccc(CN2CCC(c3nccn3CC(N)=O)CC2)n1`, the INHIBITION is given as 58.3%.
As for `CN(C)C(=O)Cc1nc(CN2CCn3c(nnc3C3CC3)C2)cs1`, the INHIBITION came to 8.81%.
In the case of `COc1ccc(-c2nc(C)cc(SCC(N)=O)n2)cc1`, the INHIBITION amounted to 85.5%.
With `CCOc1ccc(CNC(C)c2ccc3[nH]c(=O)[nH]c3c2)cc1` (configuration not stated) the figure was 4.71%; with `COc1ccc(S(=O)(=O)N2CCC[C@@H]3CN(C(=O)C4CC4)C[C@@H]32)cc1`, 54%.
With `Cc1c[nH]c(CN2CCOC(c3ccc(F)cc3)C2)c(C)c1=O` (configuration not stated), the INHIBITION is -3.96%.
As to `COc1ccc(-c2cc(C3=NC(=CN4CCN(C)CC4)NO3)[nH]n2)cc1`, the INHIBITION was 40.7%.
Take `Cc1ccc(C(=O)N(C)Cc2cscn2)c(=O)[nH]1`: the INHIBITION is on record as 15%.
As to `CCn1cc(NC(=O)c2c(C)nn(C)c2C)c(C(N)=O)n1`, the INHIBITION is reported as 27.4%.
Consider `CC(C)N1CCCC(C(=O)N2CCc3c(nc(CC4CC4)[nH]c3=O)C2)C1` (configuration not stated), for which the INHIBITION was 26.9%.
In the case of `CN(CCCOc1ccc(F)cc1)Cc1nc2c(cnn2C)c(=O)[nH]1` it was 39.2%; in that of `Cc1ccc(CN(C)C(=O)CN2CCCCC2Cn2cncn2)cc1` (configuration not stated), 74.2%.
As to `COc1ccc(NC(C)C(=O)N2CCN(c3ccccc3)CC2)cn1` (configuration not stated), the INHIBITION is on record as 21.6%.
In the case of `Cn1nccc1-c1cc(C2CCN(S(C)(=O)=O)CC2)ccn1`, the INHIBITION is listed as 42.4%.
Regarding `Cc1ccccc1CC(C)(C)NC(=O)COc1cccc(C(N)=O)c1`, the INHIBITION is listed as 38%.
Regarding `CC(C)Cn1ccc2c(NC(=O)c3n[nH]c4c3CCC4)cccc21`, the INHIBITION worked out at 90.8%.
For `CC(C)c1cc(C(=O)N2CCC3(CC2)c2ccccc2[C@@H](N)[C@@H]3O)cs1`, the INHIBITION was found to be 41.1%.
For the compound `COc1ccc(OC)c(NC(=O)CSc2ccc3nncn3n2)c1`, the INHIBITION is 7.25%.
On to `Cc1cccc(CN2C[C@@H]3OCCN(c4cnccn4)[C@@H]3C2)n1`, for which the INHIBITION worked out at -18.5%.
`N#Cc1cccc(C(=O)N2CCN(c3ncccn3)CC2)c1`: the INHIBITION is 62.1%.
In the case of `CCN1CC(COC(C)(C)C)Oc2ccncc2S1(=O)=O` (configuration not stated) it was 13.1%; in that of `O=C(NC1CCCCC1)c1nnc2ccc(N3CCOCC3)cc2n1`, -64.4%; in that of `Cc1ccc(CN2Cc3ccccc3OC3(CCC(CO)CC3)C2)o1` (configuration not stated), 44.1%.
In the case of `CCc1cc(CN(C)C(=O)c2cc(=O)[nH]c(=O)[nH]2)on1` it was -34.8%; in that of `Cc1nc(CN(C)CC2CCCN2c2cccnn2)nc2ccccc12` (configuration not stated), 60.9%; in that of `Cc1n[nH]c(C)c1NC(=O)CN1CCc2c(nc(C(C)C)n2C)C1`, -2.48%.
Regarding `CN1CCCC(c2ccc(N3CCOCC3)cn2)C1` (configuration not stated), the INHIBITION is on record as -2.48%.
Turning to `CC(=O)Nc1ncc(S(=O)(=O)Nc2ccc(F)cc2)s1`, the INHIBITION is on record as -6.32%.
Consider `Cc1cc(C2CCCN(S(=O)(=O)N(C)C)C2)ccn1` (configuration not stated), for which the INHIBITION is -20.6%.
With `CN(C)CC(=O)N1CCC2(CC1)COc1ccccc1S(=O)(=O)N(C)C2` the figure was 50%; with `c1cc(CN2CCC(c3nnc4n3CCCCC4)CC2)c2c(c1)OCO2`, 29.7%.
`CNC(=O)C1CN(C(=O)c2cccnc2)CCN(S(C)(=O)=O)C1` (configuration not stated): the INHIBITION came out at 9.25%.
With `c1cc(CN2C[C@H](OCC3CCOCC3)[C@H]3COC[C@H]32)cs1` the figure was 9.65%; with `O=C(c1cccnc1)N1CCn2nnc(COc3ccccn3)c2C1`, 41.6%.
In the case of `Nc1nccnc1C1CN(C(=O)COc2cccnc2)CCO1` (configuration not stated), the INHIBITION was -50.3%.
In the case of `C=C(C)COc1ccccc1CNCCc1cc(O)nc(C)n1` it was 7.65%.
For `CN(C)C(=O)CN1CCc2onc(-c3ccccc3F)c2C1`, the INHIBITION is listed as -17.8%.
As for `Cn1cc(CN2CCCC3(CCCN3S(C)(=O)=O)C2)cn1` (configuration not stated), the INHIBITION is listed as -3.41%.
Consider `Cc1ccc(N2CC[C@@H]3[C@@H]2CCN3C(=O)c2cscn2)nn1`, for which the INHIBITION is 18.5%.
`c1ccc(CN2CCc3ncnc(N4CCCC4)c3CC2)nc1`: the INHIBITION was 46.7%.
